Inconclusive results are not listed. A number with no mark means an inactive call. Active and inactive are the calls of the source. Calls follow the shape of the dose curve; as a rule, active = well fitted curve in the direction sought with a large enough effect; inconclusive = small, poorly fitted or top-dose-only effect, or another doubt; inactive = no such curve, though single readings can be large; an effect the other way counts as inactive or inconclusive.

Assay [1] in a line: OV-KATE Cancer Cell Toxicity qHTS against the NCATS CANVASS Library (AID 1347345). Also: potency is read from the fitted curve at half-maximal effect. As to activity change, negative = cytotoxicity: % is scaled to controls: 0 for no effect and ±100 for the full control effect. The method in brief:
(§1)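 Step one: seed 1000 cells per well. Step two: incubate 4 h. Step three: add test compounds in 11 concentrations. Step four: culture 72 h, then add CellTiter-Glo and record luminescence after 15min.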
On the technique in general: In qHTS, concentration-response curves come from the screen itself.

Assay [2] in a line: UWB1.289 Cancer Cell Toxicity qHTS against the NCATS CANVASS Library (AID 1347347). Also: nearly all actives have a fitted effect of over 60% in size. Also: potency is read from the fitted curve at half-maximal effect. The essentials:
as §1

Assay [3] can be described thus: OV-SAHO Cancer Cell Toxicity qHTS against the NCATS CANVASS Library (AID 1347348). Also: nearly all actives have a fitted effect of over 55% in size. Also: potency is read from the fitted curve at half-maximal effect. The method in brief:
as §1

Assay [4] in a line: U-118MG Cancer Cell Toxicity qHTS against the NCATS CANVASS Library (AID 1347351). Also: potency is read from the fitted curve at half-maximal effect. The method in brief:
as §1

Assay [5] can be described thus: COV-362 Cancer Cell Toxicity qHTS against the NCATS CANVASS Library (AID 1347352). Also: potency is read from the fitted curve at half-maximal effect. As to activity change, negative = cytotoxicity: series mostly up to about 38 µM; % is scaled to controls: 0 for no effect and ±100 for the full control effect. The method in brief:
(§2)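 Luminescent ATP read-out (CellTiter-Glo, 15min at room temperature) measures survival after cells face an 11-point compound series for 72 hours at 37 degrees C/5% CO2.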

Assay [6] in a line: HPAF-II 12hr Apoptosis Induction qHTS against the NCATS CANVASS Library (AID 1347358). Also: 0% is about no effect. The essentials:
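500 HPAF-II cells/well; cmpds 11-pt; 12 hr, 37 degrees C/5% CO2; Caspase-Glo 3/7 added, 15 min RT dark; luminescence read. Doxorubicin titration as control.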

Assay [7] can be described thus: HEK293 12hr Apoptosis Induction qHTS against the NCATS CANVASS Library (AID 1347361). Also: 0% is about no effect. The essentials: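 Read-out: Caspase-Glo 3/7 luminescence (DEVD substrate), 15 min RT. Preceded by 12 h compound exposure of HEK293, 500 cells/well, 11-pt qHTS titration; doxorubicin titration as control.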
Assay [8] in a line: KB-8-5-11 Cancer Cell Toxicity qHTS against the NCATS CANVASS Library (AID 1347364). Also: nearly all actives have a fitted effect of over 75% in size. Also: potency is read from the fitted curve at half-maximal effect. The method in brief: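 Plate 500 KB-8-5-11 cells per well in DMEM + 10% FBS, add compounds by pin transfer, incubate 72 hr at 37C. Add CellTiter-Glo, wait 10 minutes at room temperature, read luminescence.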
Assay [9] can be described thus: qHTS for Hypoxia signaling pathway (HIF-1) agonists against the NCATS CANVASS Library (AID 1347375). Also: 0% is about no effect. The essentials: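 ME-180 HRE-bla reporter cells; 2,000/well, 0.5% dialyzed FBS; cpd added after 5 h, 17 h 37C/5% CO2; CCF4-AM 2 h RT; FRET 460/530 nm; CellTiter-Glo viability same wells, 30 min.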
Assay [10] can be described thus: qHTS for Antimalaria activity screened against the NCATS CANVASS Library (AID 1347380). Also: nearly all actives have a fitted effect of over 40% in size. Also: potency is read from the fitted curve at half-maximal effect.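 As to activity change, negative = inhibition: Plasmodium falciparum strain Dd2 asexual parasites grown in red blood cells; series mostly up to about 29 µM.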 The method in brief: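 Dd2 strain, infected erythrocytes 2.5% Hct final / 0.3% parasitemia. 11-pt qHTS titration, 72 h, 37C, 5% O2, 5% CO2. Lysis buffer + SYBR Green, 18 h, fluorescence 485/535 nm.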
Assay [11] in a line: qHTS assay for small molecule disruptors of mitochondrial membrane potential screened against the NCATS CANVASS Library (AID 1347389). Also: nearly all actives have a fitted effect of over 60% in size. Also: potency is read from the fitted curve at half-maximal effect. The essentials:
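HepG2, 2,000 cells/well, attached overnight; compound 1 hr, 37C, 5% CO2; Mito-MPS dye 30 min, 37C; fluorescence 535 nm (monomer) and 590 nm (aggregate); decreased 590/535 ratio = depolarization.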

Assay [12] can be described thus: Secretion counterscreen for inhibitors of the SERCaMP assay screened against the NCATS CANVASS Library (AID 1347390).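 Also: light from luciferase secreted into medium read as a measure of general secretion.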 Also: potency is read from the fitted curve at half-maximal effect. The essentials: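 SH-SY5Y cells expressing constitutively secreted GLuc, 1000 cells/well, attached 4 h at 37C, then exposed to compounds (0.001 - 77 uM, 11-pnt series) for 20 h. Coelenterazine added; luminescence read to flag secretory-pathway interferers.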
On the technique in general: The purpose of a counterscreen is to sort out artefacts and off-target activity.

Assay [13] in a line: UWB1.289-WTBRCA1 Cancer Cell Toxicity qHTS against the NCATS CANVASS Library (AID 1347354). Also: potency is read from the fitted curve at half-maximal effect. As to activity change, negative = cytotoxicity: % is scaled to controls: 0 for no effect and ±100 for the full control effect. The method in brief:
as §2

Assay [14] is described as follows: qHTS for activators of dead-cell proteases activity screened against the NCATS CANVASS Library (AID 1347392).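 Also: luminescence from protease leaking out of membrane-damaged cells cleaving impermeant substrate; rising signal means more cytotoxicity.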 Also: potency is read from the fitted curve at half-maximal effect. The essentials:
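HepG2 cells (2000/well) attached 18 h at 37C, then exposed 5 h to compounds (11-point qHTS). Dead-cell protease activity read as luminescence from cell-impermeant AAF-aminoluciferin substrate after 15 min at room temperature.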

Assay [15] can be described thus: qHTS for inhibitors of Wild type Zika virus screened against the NCATS CANVASS Library (AID 1347396).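 Also: ATP luminescence of surviving cells so rescue from viral cell killing; series mostly up to about 46 µM; % is scaled to controls: 0 for no effect and ±100 for the full control effect.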 The method in brief: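 Vero 766 cells, 1000/well, o/n attach; cpds pin-transferred (11-pt qHTS); WT Zika added; 72 h, 37C, 5% CO2; CellTiter Glo lumi. Uninfected + vehicle = 100% inhibition.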
Assay [16] is described as follows: Redox Reaction Profiling qHTS: Assay Interference Panel against the NCATS CANVASS Library (AID 1347401). Also: potency is read from the fitted curve at half-maximal effect.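 As to activation (redox signal): 100% = activation by 2 µM chloranil control.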 The method in brief:
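Resazurin (5 uM) conversion to resorufin measured with 200 uM DTT in 50 mM HEPES pH 7.3, 50 mM NaCl. Compounds tested in 11-point qHTS series. Fluorescence (ex 525/em 598 nm) read before and after 15 min dark incubation.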

Assay [17] in a line: qHTS for activators of Nrf2/ARE signaling pathway screened against the NCATS CANVASS Library (AID 1347391). Also: nearly all actives have a fitted effect of over 60% in size. Also: potency is read from the fitted curve at half-maximal effect. As to activation: 0% is about no effect. The essentials: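 Plate ARE-bla HepG2 cells at 2000/well and let them settle 5 h. Pin-transfer compounds in DMSO, incubate 16 h at 37C. Load CCF4 for 2 h at room temperature and read blue/green fluorescence.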
Assay [18] is described as follows: qHTS for inhibitors of ER calcium dysfunction: SERCaMP assay screened against the NCATS CANVASS Library (AID 1347393). Also: nearly all actives have a fitted effect of over 40% in size. Also: potency is read from the fitted curve at half-maximal effect.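 As to activity change, negative = inhibition: series mostly up to about 77 µM; % is scaled to controls: 0 for no effect and ±100 for the full control effect; lower secreted reporter signal means inhibitor of ER calcium depletion.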 The method in brief:
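qHTS in SH-SY5Y reporter cells: 16 h compound pretreatment, 4 h thapsigargin, then secreted Gaussia luciferase measured by luminescence.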

Assay [19] can be described thus: HPAF-II Cancer Cell Toxicity qHTS against the NCATS CANVASS Library (AID 1347346). Also: nearly all actives have a fitted effect of over 55% in size. Also: potency is read from the fitted curve at half-maximal effect. The method in brief:
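Luminescence from CellTiter-Glo, added after 72 h compound exposure and a 15 min room-temperature incubation, served as the viability readout. HPAF-II cells (1000/well) received an 11-point concentration series.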

Assay [20] can be described thus: SW1088 Cancer Cell Toxicity qHTS against the NCATS CANVASS Library (AID 1347350). Also: nearly all actives have a fitted effect of over 75% in size. Also: potency is read from the fitted curve at half-maximal effect. The essentials: as §1

For the molecule `CN1CC[C@]2(c3cccc4c3N[C@H]3N(C)CC[C@@]43[C@]34CCN(C)[C@H]3Nc3ccccc34)c3ccccc3N[C@H]12`, the Potency in assay [1] was 18.8 µM (active); in assay [2], 18.8 µM (active); in assay [3], 16.7 µM (active); in assay [4], 7.49 µM (active); in assay [5], 14.9 µM (active); in [8], 18.7 µM (active). The Potency is 0.0375 µM (active) in assay [10] and 19.3 µM (active) in assay [12]. The Potency result in [6] and in assay [11] was “inactive” in each case. The result in assay [7] and in assay [9] was inactive.
With `CC(C)[C@]12CC[C@@]3(C)[C@H](C)CC[C@H](O)[C@@]3(CC1)c1cc3c(cc12)[nH]c1ccccc13`, the Potency result in assay [1], in assay [4], in assay [5], in assay [13], in [6] and in assay [12] was “inactive” throughout. Besides, the Potency result in assay [14] and in assay [16] was “inactive” each time. Besides, the molecule was called inactive in assay [9] and in assay [15]. In assay [11], the Potency is 11.7 µM (active).
On to `CO/C=C/C(=O)c1cc2cnc3c(N)cc(=NC(=O)C(C)C)c([nH]1)c23`, for which the Potency in assay [3] is 0.0375 µM (active); in [5] it was 0.211 µM (active); in assay [8], 0.296 µM (active); in assay [11], 3.31 µM (active); in [12], 1.72 µM (active); in assay [14], 23.4 µM (active). The result in [7] was inactive. Further, the Potency entry in assay [10], in assay [17], in assay [18] and in [16] was “inactive” in each case.
As for `C[C@@]12CCC[C@@](C)(C(=O)O)[C@H]1C[C@@H](O)[C@@]13C[C@@H](CC[C@@H]21)[C@](C)(O)C3`, the Potency entry in assay [1], in assay [19], in assay [2], in assay [3], in assay [20] and in assay [4] was “inactive” in each case. Besides, the Potency result in [5], in assay [13], in [6], in assay [8], in assay [10] and in assay [11] was “inactive” each time. The Potency entry in assay [12], in assay [17], in [14], in assay [18] and in assay [16] was “inactive” each time. Besides, the outcome in assay [7], in [9] and in assay [15] was inactive.
On to `[C-]#[N+][C@@]12C(=O)[C@@H]3[C@@H](O[C@@]4(C(=O)N(C)c5cccc1c54)C3(C)C)C(=O)[C@@]2(C)C=C`, for which the Potency entry in [1], in assay [19], in assay [2], in assay [3], in [20] and in assay [4] was “inactive” in each case. For the same molecule, the Potency entry in assay [5], in assay [13], in assay [6], in assay [8], in assay [12] and in assay [17] was “inactive” throughout. Also, the Potency entry in [14] and in [16] was “inactive” throughout. Moreover, the molecule was classed as inactive in assay [7] and in assay [9].
In the case of `COc1ccc([C@@H]2CC(=O)c3c(cc(O)c(C/C=C(\C)CCC=C(C)C)c3O)O2)cc1`, the activity change, negative = cytotoxicity in [19] is -11.2% [at 7.64 µM]; in assay [3], -12.7% [at 7.64 µM]; in assay [5], 1.08% [at 7.64 µM]; in assay [13], -3.16% [at 7.64 µM]. The outcome in assay [4] is “inactive [at 7.64 µM]”. Besides, the values for the caspase activation in assay [6] and in assay [7] were 1.72% [at 9.19 µM] and 1.23% [at 9.19 µM], respectively. The activation in [9] is 1.16% [at 7.64 µM]. Also, the Potency in assay [11] is 3.84 µM (active). In assay [12], the activity change, negative = inhibition is 35.7% [at 15.3 µM]. In addition, the activation (redox signal) in assay [16] was -16.9% [at 11.4 µM].
Take `C=C[C@@]1(C)CC[C@@H]([C@H](C)C(C)=O)O1`: the Potency entry in [1], in assay [19], in assay [2], in assay [3], in [20] and in [4] was “inactive” in each case. Also, the Potency entry in assay [5], in assay [13], in assay [6], in [8], in [11] and in assay [17] was “inactive” each time. Also, the Potency entry in assay [18] and in [16] was “inactive” each time. Besides, the result in assay [7], in [9] and in assay [15] was inactive.
`C/C(=C\[C@H](C)C(=O)CCCC1CC(=O)NC(=O)C1)[C@@H]1OC(=O)/C=C/CC/C=C/[C@H](O)[C@@H](O)[C@@H]1C`: the Potency in [19] was 1.33 µM (active); in assay [2], 1.18 µM (active); in assay [3], 0.747 µM (active); in assay [10], 5.29 µM (active); in assay [12], 2.72 µM (active). For the same molecule, the result in assay [7], in assay [9] and in [15] was inactive. The Potency result in [8], in assay [11], in assay [17], in assay [14] and in assay [18] was “inactive” in each case.
Turning to `CC(=O)c1c(C)cc2c(c1O)C(=O)c1c(O)cc(O)cc1C2=O`, the Potency entry in assay [1], in assay [19], in assay [2], in assay [3], in assay [20] and in assay [4] was “inactive” each time. Also, the Potency entry in assay [5], in [13], in assay [8], in assay [10], in assay [11] and in assay [12] was “inactive” in each case. Also, the Potency entry in assay [17], in assay [14] and in assay [18] was “inactive” in each case. Moreover, the molecule was classed as inactive in [7], in assay [9] and in assay [15].
For `C/C=C/C(=O)C1(O)CC2CC(C(=O)O)CC(C)C2C1C1=C2C(=O)NC(=O)C2=C(CCCCC)C(C)O1` (configuration not stated), the Potency in assay [19] is 18.8 µM (active); in [20], 7.49 µM (active); in assay [17], 1.17 µM (active); in [18], 19.3 µM (active). Also, the Potency entry in [6], in assay [8] and in assay [10] was “inactive” in each case. The outcome in [7] and in assay [9] was inactive.
For the molecule `CCCc1c2c([nH]c(=O)c1C)C(=O)c1[nH]c(=O)c(C)c(CCC)c1C2=O`, the Potency in assay [2] was 7.47 µM (active); in assay [3], 11.8 µM (active); in assay [20], 8.41 µM (active); in assay [5], 7.47 µM (active); in [13] it was 7.47 µM (active); in assay [10] it was 11.8 µM (active). The Potency in [16] was 0.857 µM (active). The Potency entry in assay [4], in [6], in [8] and in assay [12] was “inactive” each time. For the same molecule, the molecule was called inactive in assay [7], in assay [9] and in [15].

These data come from PubChem BioAssay (NCATS).
